Calls of active or inactive are those of the source. The call rests on the fitted dose curve; in most records, active means well fitted inhibition curve with a large enough effect; inactive means flat fitted curve, though single readings scatter.
Target: Tyrosine-protein kinase Yes (Homo sapiens) (UniProt P07947)
Assay: qHTS for small molecule inhibitors of Yes1 kinase: Confirmatory screen on the cherrypicks
Conditions: Recombinant Yes1, ADP-Glo luminescence, poly(E4Y) substrate
Excerpt: The Src family of non-receptor protein tyrosine kinases contains nine members, including Yes1, Src, Fyn, Lyn, and […]. These kinases have important roles in a variety of cellular functions, such as cell proliferation, survival, and differentiation. Src, the most well characterized member of this family, has been previously identified as a proto-oncogene. […] In melanoma, it has been shown that Yes1, and not other family members, such as Src, is functionally involved in the malignant phenotype. Additionally, a recent study examining the downregulation of Yes1 by shRNA found significant effects on cell survival/growth for basal-like and Her2-positive breast cancers. Despite the potential for Yes1 to be a target for the above-described cancers, there are very few reports on the identification of potent and selective inhibitors of Yes1 kinase. Antagonists of Yes1 would further elucidate Yes1 biology and help to confirm whether Yes1 is a viable target for therapeutic intervention in a variety of cancers. A compound that inhibits Yes1 could be important for the treatment of various cancers in which Yes1 is highly expressed and can also be used as a tool compound to help further elucidate Yes1 biology. To that end, we have developed a sensitive HTS biochemical assay for Yes1 activity. This assay was screened against several small compound libraries to look for modulators of activity. Inhibition is the desired output for this assay. NIH Molecular Libraries Probe Production Centers Network [MLPCN] NIH Chemical Genomics Center [NCGC] MLPCN Grant: MH084681
Two microliter of Yes1 enzyme (columns 1-2, 5-48; Millipore, Billerica, MA) are dispensed into Greiner, white solid-bottom 1536-well assay plates; columns 3 and 4 receive buffer without Yes1 as a control for maximum inhibition. Compounds (23 nL) are then transferred via Kalypsys pin tool equipped with 1536-pin array (10 nL slotted pins, V&P Scientific, San Diego, CA). The library compounds are in columns 5-48 and columns 1-4 serve as controls with DMSO in columns 1, 3 and 4 and 10 mM 1:3 fold serial of dasatinib in column 2. Following addition of compound and a 20 minute incubation, 1 uL of substrate (ATP and poly-E4Y from Sigma-Aldrich, St. Louis, MO) is added, and the biochemical reaction is allowed to progress for 60 minutes at room temperature. The production of ADP is then quantified by the ADP-Glo Kit (Promega, Madison, WI). First, 2 uL of the first kit reagent is added, and the reaction is incubated for 45 minutes; then, 4 uL of the second kit reagent are added and the reaction is incubated for 30 minutes at which time the luminescence is read on a Viewlux plate reader (Perkin-Elmer, Waltham, MA). The final concentration of reagents in the reaction are 4 nM Yes1, 0.1 mM ATP, 100 uM EGTA, 10 mM MgCl2, 0.3 mg/mL poly(E4Y), 50 mM Tris pH 7.5, 1 mM DTT, 150 mM NaCl, 0.01% Brij-35, and 5% glycerol. Data are normalized to DMSO-treated control columns with (maximum signal) and without (minimum signal) enzyme.

Tyrosine-protein kinase Yes (Homo sapiens), sequence (P07947 whole entry, looked up): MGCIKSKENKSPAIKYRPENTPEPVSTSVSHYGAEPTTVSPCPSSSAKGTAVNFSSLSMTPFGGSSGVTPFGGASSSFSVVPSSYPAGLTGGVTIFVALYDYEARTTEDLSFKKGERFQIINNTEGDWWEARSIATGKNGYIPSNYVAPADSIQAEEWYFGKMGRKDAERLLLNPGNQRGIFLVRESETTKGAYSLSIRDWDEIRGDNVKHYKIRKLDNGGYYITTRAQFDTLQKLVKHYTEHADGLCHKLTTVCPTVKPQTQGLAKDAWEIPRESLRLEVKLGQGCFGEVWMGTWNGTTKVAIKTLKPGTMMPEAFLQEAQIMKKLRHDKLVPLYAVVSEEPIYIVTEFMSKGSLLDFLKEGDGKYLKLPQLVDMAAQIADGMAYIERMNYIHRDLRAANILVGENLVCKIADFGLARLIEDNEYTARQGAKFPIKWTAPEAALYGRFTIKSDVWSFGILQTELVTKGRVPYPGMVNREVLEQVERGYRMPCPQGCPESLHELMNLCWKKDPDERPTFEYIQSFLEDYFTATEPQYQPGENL

Potency, active:
CN1CCC(CNc2ccc3ncc(-c4cccc(OC(F)(F)F)c4)n3n2)CC1 2770 nM, CCN(CC)CCOc1ccc(Nc2ncc3cc(-c4c(Cl)cccc4Cl)c(=O)n(C)c3n2)cc1 0.4 nM, Cc1ccc(C(=O)Nc2cccc(C(F)(F)F)c2)cc1-c1ccc2nc(NCCN3CCOCC3)ncc2c1 0.7 nM, CC(NCc1ccc2c(c1)nc(NC(=O)c1ccc(-c3cn[nH]c3)s1)n2CC(C)(C)O)C(C)(C)C (stereo unspecified) 1.7 nM, NC(=O)Nc1cc(-c2ccc(CN3CCOCC3)c(F)c2)sc1C(=O)N[C@H]1CCCNC1 1.7 nM, CC(C)Oc1cc(Nc2nc(N[C@@H](C)c3ccc(F)cn3)ncc2Cl)[nH]n1 39.1 nM
